Screening results as filed in PubChem BioAssay.
A selection: hits, their analogues and other compounds. The true share with any hit is near 3.5%.
GPR151 ag: activates the human receptor GPR151. Q8TDV0. PathHunter beta-arrestin GPR151 cells, luminescence. actives 1% (n = 650,000). activation, % at 11.2 µM. AID 1508602; in the data active = activation above about 4.9%;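 note: 0% = median of compound wells and 100% = cells with positive control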
FBW7 activator: human FBW7 E3 ligase activation, primary screen. actives 0.13% (n = 650,000). normalized activity (activation), % at 26.1 µM. AID 1259310. AlphaScreen FBW7–phospho-cyclin E peptide binding, activator screen; in the data active = normalized activity above about 1.9%;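 note: purified mutant Fbw7 with reduced substrate affinity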
TEAD-YAP inh: TEAD-YAP interaction inhibition; HEK-TIYL cells, TEAD-Gal4/YAP UAS-luciferase luminescence; inhibition, % at 9.12 µM; actives 1.4% (n = 640,000); AID 1259422; in the data active = inhibition above about 32%;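 note: 0% = median of test compound wells and 100% = reference inhibitor wells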
MITF primary: human MITF inhibition, primary screen; O75030; actives 0.91% (n = 650,000); inhibition, % at 2.6 µM; AlphaScreen MITF homodimerization, bead proximity signal; in the data active = inhibition above about 50%;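 note: 0% = vehicle wells with protein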
Target sequence (O75030 whole entry, looked up): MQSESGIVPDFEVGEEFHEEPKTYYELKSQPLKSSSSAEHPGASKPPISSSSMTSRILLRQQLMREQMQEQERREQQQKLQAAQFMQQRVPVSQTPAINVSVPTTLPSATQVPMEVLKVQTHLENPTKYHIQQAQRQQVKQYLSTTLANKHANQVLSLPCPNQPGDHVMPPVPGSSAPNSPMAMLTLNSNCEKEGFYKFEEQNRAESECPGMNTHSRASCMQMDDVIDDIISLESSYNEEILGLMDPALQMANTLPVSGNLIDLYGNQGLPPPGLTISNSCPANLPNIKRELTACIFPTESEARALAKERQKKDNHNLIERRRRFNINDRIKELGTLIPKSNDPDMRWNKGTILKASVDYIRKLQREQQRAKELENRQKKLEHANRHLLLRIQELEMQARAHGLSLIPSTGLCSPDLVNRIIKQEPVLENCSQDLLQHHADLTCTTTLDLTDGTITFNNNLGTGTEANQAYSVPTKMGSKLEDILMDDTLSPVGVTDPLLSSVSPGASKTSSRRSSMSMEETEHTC
MITF inh conf: human MITF inhibition, confirmation. actives 16% (n = 4,700). shares compounds with MITF primary. AlphaScreen MITF homodimerization, biotin/His-MITF beads. inhibition, % at 2.6 µM;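 active = inhibition above a cutoff derived from the DMSO control wells, cut at about 28% in these data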;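 note: 0% = MITF dimer wells with DMSO only; inhibitors lower the bead chemiluminescence by keeping MITF from dimerizing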
AlphaScreen intf2: AlphaScreen optical interference, counter-screen; shares compounds with MITF primary; LysRS AlphaScreen counterscreen, signal interference, triplicate; inhibition, % at 2.6 µM; actives 7.6% (n = 4,700); AID 1259376;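 active = inhibition above a cutoff derived from the DMSO control wells, cut at about 30% in these data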
The depositor's hits bear a star; . = no result given.

SMILES	GPR151 ag	FBW7 activator	TEAD-YAP inh	MITF primary	MITF inh conf	AlphaScreen intf2
C=CCc1ccccc1OCCCNCCCOC	3	0	2	65*	5	13
Cc1ccc2nc(C(=O)O)cc(C(=O)O)c2c1	2	0	-7	-5	.	.
CN1CCN(CCOCCOc2ccc(Cl)c(Cl)c2)CC1	-1	0	10	57*	-1	0
CCOc1ccccc1CN(C)CCc1ccccn1	-1	0	2	89*	-7	15
Cc1c(C(=O)Nc2c(F)cc(F)cc2Br)sc2ncnc(N3CCCCC3)c12	2	0	-5	-4	.	.
CCOC(=O)N1CCN(c2nc(C)nc3sc(C)cc23)CC1	0	0	6	54*	5	21
Cc1onc(-c2ccccc2Cl)c1-c1nc(-c2ccc(Cl)cc2)no1	1	0	1	3	.	.
O=[N+]([O-])c1ccc(CSCCc2ccccn2)cc1	0	0	-52	70*	12	22
COCCNc1cc(-c2ccncc2)nc(-c2ccccn2)n1	-2	-1	8	6	.	.
CC(=O)Nc1nc2ccc(N=Cc3nc(-c4cccc5ccccc45)oc3O)cc2s1	0	0	-15	20	.	.
CC1CN(C2CCN(S(=O)(=O)c3ccc4ccccc4c3)CC2)CC(C)O1 (centres undefined)	0	0	0	52*	3	7
CSc1ccc2cc(C=O)c(Cl)nc2c1	-1	1	4	8	.	.
NC(=O)c1ccccc1NC(=O)Cc1ccc([N+](=O)[O-])cc1	-1	0	1	16	.	.
CCOC(=O)COc1ccc2c(C)c(-c3ccccc3)c(=O)oc2c1	-2	0	0	2	.	.
CCOc1ccc(CN2CCC(C(=O)NCc3ccc(C)cc3)CC2)cc1	0	0	12	54*	8	18
CCc1ccc(CN2CCC(C(=O)N3CCCC3)CC2)cc1	-1	0	-1	58*	14	19
Cc1noc(C)c1-c1cc(NCCc2ccc(O)cc2)ncn1	-2	0	12	-2	.	.
COc1ccccc1CN1CCN(C2CCC(c3ccccc3)CC2)CC1 (centres undefined)	2	0	-27	71*	-4	3
O=c1oc2ccc3ccccc3c2cc1-c1nc(-c2ccc([N+](=O)[O-])cc2)n[nH]1	1	0	5	72*	7	13
N=C1SCC(=O)N1c1ncc(Cc2ccccc2)s1	-2	0	4	59*	10	43*
Cc1ccc2nc(-c3ccc(NC(=O)/C=C/c4ccccc4)cc3)sc2c1	0	0	-22	4	.	.
CCOC(=O)C1=C(C)N=c2s/c(=C/c3ccc(Cl)cc3Cl)c(=O)n2C1c1ccc(C)cc1 (centres undefined)	1	0	4	63*	-11	-11
COc1ccccc1NCC(=O)N/N=C/c1ccccc1O	0	0	1	11	.	.
CCOC(=O)c1c(C)oc2ccc(N(C(=O)Oc3ccccc3)S(=O)(=O)c3ccc(Cl)cc3)cc12	0	0	-3	1	.	.
CC(C)C(C)NC(=O)CSc1nnc(NCc2ccccc2)s1 (centres undefined)	1	0	-9	53*	3	8
SMILES	GPR151 ag	FBW7 activator	TEAD-YAP inh	MITF primary	MITF inh conf	AlphaScreen intf2
CCCCCc1ccc(-c2ccc(C(=O)Oc3ccc(CC)cc3)cc2)nc1	-1	0	8	0	.	.
COc1ccc(NCc2ccc(O)c3ncccc23)c(OC)c1	-1	-1	8	75*	46*	89*
CCOc1ccc(-n2cc(C(=O)NC3CCCC(C)C3C)c3cc(OC)c(OC)cc3c2=O)cc1 (centres undefined)	1	0	8	-20	.	.
CCOc1ccc(-c2nc3c(c(Cc4ccccc4)nn3-c3ccccc3)c3cc(OC)c(OC)cc23)cc1	0	0	-3	-1	.	.
CN(Cc1nc(-c2cccnc2)no1)S(=O)(=O)c1ccc(Br)cc1	-2	0	-6	-10	.	.
C=CCc1ccccc1OCCCNCCOC	3	0	2	59*	1	12
CC(=O)Nc1ccccc1NC(=O)CN(C)S(=O)(=O)c1ccc(C)cc1	-2	0	1	19	.	.
COc1cccc(CN2CCN(Cc3cccc(F)c3)CC2)c1OC	-1	0	-5	66*	14	21
O=[N+]([O-])c1cccc(-c2nnc(-c3cccnc3)o2)c1	0	0	11	-6	.	.
COCc1ccc(C(=O)NCc2nnc3n2CCN(Cc2cc(OC)ccc2F)CC3)o1	2	0	7	10	.	.
CCC(=O)c1ccc2cc(OC)ccc2c1	2	0	-13	82*	1	13
COC(=O)Cc1cc(=O)n(-c2nc3ccccc3[nH]2)[nH]1	4	-1	-8	94*	72*	99*
O=C(NCC(c1ccco1)N1CCN(c2ccc(F)cc2)CC1)c1ccccc1 (centres undefined)	0	0	-11	3	.	.
Clc1nc(NCc2nc3ccccc3[nH]2)c2ncn(-c3ccsc3)c2n1	0	0	21	9	.	.
O=[N+]([O-])c1cccc(CN2CCN(S(=O)(=O)c3ccc(F)cc3)CC2)c1	0	0	-6	57*	11	16
COc1ccc(CN2CCC(N3CC(C)OC(C)C3)CC2)c(OC)c1 (centres undefined)	0	0	10	95*	-17	-4
COc1cccc(C2=N/C(=C\c3ccc(OC(C)=O)c(OC(C)=O)c3)C(=O)O2)c1	-1	1	-2	12	.	.
COc1ccc(C)cc1N1C(=O)[C@@H]2C[C@H]1CN2CCc1ccccc1	1	0	-1	-8	.	.
CCOC(=O)c1nn(-c2ccc(OC)cc2)c(=O)c2c(NC(=O)C(C)Cl)scc12 (centres undefined)	-1	0	0	11	.	.
COc1cc(CNC2CCCCC2)cc(OC)c1	-1	0	16	52*	-9	-10
COCCNCCCCOc1ccc(OCc2ccccc2)cc1	-1	0	-28	66*	11	15
CC(C(=O)N1CCN(Cc2ccccc2)CC1)N(c1ccc(Cl)cc1)S(C)(=O)=O (centres undefined)	1	0	15	83*	-4	-6
Cc1nc(C)n(-c2ccc(Nc3ncc(F)c(-c4cc(C#N)cc(N5CCOCC5)c4)n3)cc2)n1	-1	0	4	-3	.	.
O=C(C(c1ccccc1)c1ccccc1)N1CCN(Cc2ccc(F)cc2)CC1	-2	0	6	62*	9	23
O=C(CSc1ccc2nc(-c3ccccc3)cn2n1)Nc1ccc(F)cc1	-2	0	-33	1	.	.
CC(=O)Nc1ccc(C(=O)Nc2ccncc2)cc1	0	0	-7	-4	.	.
CSc1ccc(CN2CCN(Cc3ccco3)CC2)cc1	0	0	1	85*	-1	-1
C#CCNCC(O)COc1ccc(OCC)cc1 (centres undefined)	-1	0	-21	66*	3	7
